B2AR arrestin ag = ADRB2 beta-arrestin recruitment. P07550. HTLA Tango cells, beta-arrestin recruitment, luciferase luminescence, 18 h. Potency, µM (titrated, usually from 46.1 µM), actives largely listed as activators. 44,000 tested, under 10 active;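 further: potency means the concentration at half of the fitted maximal effect; 0% = DMSO and full agonism = EC100 isoproterenol or metaproterenol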
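Tango cells expressing recombinant beta2-AR and beta-arrestin were treated with compounds (up to 46 microM titration) in DMEM with 1% FBS for 18 hr at 37 degrees C. Beta-arrestin recruitment drove tTA-dependent luciferase, read by luminescence; curves were fitted and classed.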
DRV1 agonist = activates human resolvin D1 receptor GPR32. AID 1346428. activation, % at 76.9 µM. CHO-K1 GPR32 beta-arrestin PathHunter luminescence, 90 min; zero percent set by DMSO-only wells. 48,000 tested, 2.5% active. O75388;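 active means activation of at least 60% and not above a set upper limit, about 1 call in 100 departs from these limits; inconclusive means activation of 40% to 60%, or above that upper limit; inactive means activation under 40%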; further: 0% is about no effect
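Agonism was scored as beta-arrestin recruitment to ProLink-fused GPR32 in stably transfected CHO-K1 cells, giving a chemiluminescent beta-Gal signal; compounds were incubated 90 min at 37 °C.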
GALC G270D up = raises human GALC G270D mutant activity in cells | P54803 | 145M-Twi-hGALC-G270D cells (Twitcher mouse brain line with human GALC G270D), HMU-beta-Gal fluorescence, 48 h | Potency, µM (doses to about 57.5 µM), most hits filed as activators | 45,000 tested, 0.1% active | AID 1159614; further: potency means the concentration at half of the fitted maximal effect; 0% is about no effect; nearly all actives have a fitted effect of over 65% in size
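Mutant human GALC (G270D), stably expressed in a Twitcher mouse brain cell line lacking endogenous GALC, is measured in live-treated cells via 6-hexadecanoylamino-4-methylumbelliferyl-β-galactoside hydrolysis (0.1 mM final, pH 5.2) with fluorescent detection.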
GALK inhibitor = inhibitors of human galactokinase (GALK) | P51570 | recombinant GALK, Kinase-Glo ATP luminescence, 1 h | Potency, µM (top dose mostly 57.5 µM), for the others: at the top dose activity, negative = inhibition, usual class: inhibitors | 44,000 tested, under 10 active | AID 1347072;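 further: plate controls were full GALK reaction for no effect and reaction lacking GALK for full effect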
Target sequence (P51570 whole entry, looked up): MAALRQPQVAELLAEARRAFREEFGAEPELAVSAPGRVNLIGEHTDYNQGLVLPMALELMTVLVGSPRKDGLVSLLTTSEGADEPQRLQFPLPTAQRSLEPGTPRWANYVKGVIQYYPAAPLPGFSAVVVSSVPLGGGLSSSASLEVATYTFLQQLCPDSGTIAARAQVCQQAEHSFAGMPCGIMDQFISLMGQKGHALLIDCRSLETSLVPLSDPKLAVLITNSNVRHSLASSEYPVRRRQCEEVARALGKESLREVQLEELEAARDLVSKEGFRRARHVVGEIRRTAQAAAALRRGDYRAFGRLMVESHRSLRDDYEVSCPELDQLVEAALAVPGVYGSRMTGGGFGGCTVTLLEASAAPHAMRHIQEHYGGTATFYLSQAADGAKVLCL
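Luminescent ATP-depletion readout (Kinase-Glo Plus, 10 min) after 1 h RT reaction of 5 nM GALK, 35 uM ATP, 100 uM galactose, pH 8.0 HEPES buffer. Decreased kinase activity scored as inhibition.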
PTAP-TSG101 blk = TSG101-PTAP interaction inhibition, HIV-1 budding; Q99816; Fluorescence polarization, FITC-PTAP peptide/Tsg101, 20 min; Potency, µM (top dose mostly 115 µM), usual class: inhibitors; 44,000 tested, under 10 active; AID 1347069; further: potency means the concentration at half of the fitted maximal effect; 0% is about no effect
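Fluorescence polarization binding of Tsg101 binding domain (10 uM final) to FITC-labeled PTAP-motif peptide (50 nM final) in HEPES pH 7.5/NaCl/Tween 20/EDTA/TCEP buffer; 20 min at r.t. Actives by curve class, <25 µM, efficacy <60% inhibition.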
FH mod = Identification of activators of human fumarate hydratase by quantitative high-throughput screening; Potency, µM (titrated, usually from 79.9 µM), for inactives: at the top dose activity change, negative = inhibition, actives largely listed as inhibitors; AID 1347055, 2019; Fumarate hydratase, mitochondrial (Homo sapiens), P07954; FH coupled MDH/diaphorase resazurin fluorescence, 15 min; 54,000 tested, 0.22% active; further: potency means the concentration at half of the fitted maximal effect; on the % scale 0 is the no-effect control and ±100 the full control effect; the screen sought activators but most active calls are inhibition curves; nearly all actives have a fitted effect of over 45% in size
Starred values were filed as active, the others as inactive; i = inactive; u = inconclusive; x = not tested or not shown; ! = not confirmed by another sample; [ ] = remark or other dose. An excerpt weighted towards active compounds, which were near 2.6% of everything screened. Unless noted, the call rests on the fitted dose curve; in most records, active means well fitted curve in the direction sought with a large enough effect; inconclusive means small, poorly fitted or top-dose-only effect, or another doubt; inactive means no such curve, though single readings can be large; an effect the other way counts as inactive or inconclusive.

SMILES | B2AR arrestin ag | DRV1 agonist | GALC G270D up | GALK inhibitor | PTAP-TSG101 blk | FH mod
COc1ccc(CNC(=O)CC(C)CC2=NS(=O)(=O)c3ccccc3N2)cc1 (centres undefined) | i | 5 | i | 1% | i | 5%
CN(C/C=C/C#CC(C)(C)C)Cc1cccc2ccccc12 | x | 95* | i | x | x | -4%[53.3 µM]
COc1ccc2c(CNCc3ccc(C)o3)c(C(=O)O)n(Cc3ccccc3C)c2c1 | i | -6 | i | 3% | i | -28%
CCOC(=O)c1c(C)[nH]c(C)c1S(=O)(=O)N1CCN(c2cccc(C(F)(F)F)c2)CC1 | i | -10 | 1.1µM* | 1% | i | -32%
CSc1nn(Cc2cccc(F)c2)c(N(C(C)=O)C(C)=O)c1S(=O)(=O)c1ccccc1 | i | 83* | i | -4% | i | -20%
COc1cc(NC(=O)c2c(C)nn(-c3ccc(F)cc3)c2-n2cccc2)cc(OC)c1 | i | 103* | i | 4% | i | -7%
Cc1ccc(OCc2nc(-c3ccc(C(=O)NCCc4ccc(S(N)(=O)=O)cc4)cc3)oc2C)cc1 | i | 82* | i | 7% | i | 2%
Cc1cccc(C(=O)Nc2ccc3nc(SCCOc4ccccc4)sc3c2)c1 | i | 14 | i | -2% | i | -4%
Cc1cc(=O)n(Cc2ccccc2)c2c1c(C)nn2C | i | u | i | -3% | i | -28%
O=C(NCCc1csc(-c2ccc(F)cc2)n1)c1cccc(F)c1 | i | 66* | i | -2% | i | -31%
Cc1ccc(CN2C(=O)N(c3ccc(F)cc3)C(=O)C2CC(=O)Nc2ccc(Cl)cc2)cc1 (centres undefined) | i | 4 | i | 6% | i | -16%
CCOC(=O)c1nc(NCc2ccc(Cl)cc2)c2c(C)noc2n1 | i | 65* | i | -1% | i | -6%
COc1ccccc1C1NC(=O)c2n[nH]c(-c3cccs3)c21 (centres undefined) | i | 104* | i | 0% | i | -20%
CNC(=O)COC(=O)NCCC1CCN(c2cccc(C)n2)CC1 | x | x | x | x | x | 0%
Cc1ccc(OCC(=O)Nc2ccc3[nH]c(=O)sc3c2)cc1 | i | u | i | 4% | i | -14%
COc1ccc(Br)cc1S(=O)(=O)NC(=O)/C=C/c1ccccc1Cc1ccc2ccccc2c1 | x | x | x | x | x | 20µM*
O=C(Nc1ccc(Cl)c(Cl)c1)C1CC1 | x | 83* | i | x | x | -13%[53.3 µM]
CC(=O)OC/C=C(\C)C(CC1C(C)=C(OC(C)=O)C(=O)C2C(C)(C)C(O)CCC12C)OC(C)=O (centres undefined) | x | x | x | x | x | -6%[53.3 µM]
Cc1cccc(NC(=O)CSc2nc3ccc(NC(=O)CCc4ccccc4)cc3s2)c1 | i | 30 | i | -1% | i | 1%
C=C1C(OC(C)=O)CCC2(C)CCC(C(C)(C)O)CC12 (centres undefined) | x | x | x | x | x | -1%
C[C@@H]1O[C@@H](O[C@H]2[C@H](OC(=O)[C@]34CCC(C)(C)C[C@H]3C3=CCC5[C@@]6(C)C[C@H](O)[C@H](O[C@@H]7O[C@H](CO)[C@@H](O[C@@H]8O[C@H](CO)[C@@H](O)[C@H](O)[C@H]8O)[C@H](O)[C@H]7O)[C@@](C)(CO)C6[C@H](O)C[C@@]5(C)[C@]3(C)C[C@H]4O)OC[C@H](O)[C@@H]2O)[C@H](O)[C@H](O)[C@H]1O[C@@H]1OC[C@@H](O)[C@H](O[C@@H]2OC[C@](O)(CO)[C@H]2O)[C@H]1O (some centres undefined) | x | x | x | x | x | 0%[13.5 µM]
CC1(C)O[C@H]2CC(=O)OC[C@@]23C1=C(O)C(=O)[C@]1(C)C3CC[C@@]2(C)[C@H](c3ccoc3)OC(=O)[C@H]3O[C@]321 (some centres undefined) | x | x | x | x | x | -15%[53.3 µM]
CCOCc1cc(CN2CCN(c3cccc(C(F)(F)F)c3)CC2)c(O)c2ncccc12 | u | 22 | i | 1% | i | 16%
O=Nc1ccc2oc(=O)ccc2c1 | x | -15 | x | x | x | 1µM*
O=Cc1ccc(O)c(O)c1O | x | -7 | i | x | x | 15µM*
SMILES | B2AR arrestin ag | DRV1 agonist | GALC G270D up | GALK inhibitor | PTAP-TSG101 blk | FH mod
COc1ccccc1-c1nc(SCC(=O)c2ccccc2)n[nH]1 | i | u | i | 0% | i | -19%
Nc1c(C(=O)Nc2cccc(Cl)c2)sc2nc3c(cc12)CN(Cc1ccccc1)CC3 | i | 61* | i | 0% | i | -5%
CCOc1ccc(-n2c(SCC(=O)N3CCCC3)nc3c([nH]c4ccccc43)c2=O)cc1 | i | 77* | i | -1% | i | 4%
COc1cccc(Cn2c(=O)cc(C)c3c(C)nn(C)c32)c1 | i | 79* | i | 0% | i | -6%
O=C(O)c1cccnc1Nc1cccc(C(F)(F)F)c1 | x | 100*! | i | x | x | -16%[53.3 µM]
CNCCC(Oc1ccccc1C)c1ccccc1 (centres undefined) | x | -13 | x | x | x | -3%[53.3 µM]
Cc1ccc(Cl)cc1NS(=O)(=O)c1ccc2c(c1)NC(=O)CCS2 | i | 94* | i | 2% | i | -8%
Cc1ccc(NC(=O)c2cc(-c3cccs3)on2)cc1C | i | 24 | i | -1% | i | 9%
C=CC(C)(C)C12CC3C(=O)N4C(CC5(C(C)(C)C=C)c6ccccc6NC45)C(=O)N3C1Nc1ccccc12 (centres undefined) | x | x | x | x | x | 2%[53.3 µM]
Cn1cc(-c2ccc3nnc(Sc4ccc5nn(C)cc5c4)n3n2)cn1 | x | x | x | x | x | 2%
Cc1ccc(Cl)cc1N1CCN(CCNC(=O)Nc2ccc(Cl)cc2)CC1 | i | 84* | i | 3% | i | -23%
CC1CCC2C(C)(C)C(O)CCC2(C)C12Cc1c(O)cc3c(c1O2)C(N)=NC3 (centres undefined) | x | x | x | x | x | 1%[53.3 µM]
CCC(=O)Nc1ccc2nc(SCCOc3ccc(C)cc3OC)sc2c1 | i | 93* | i | -8% | i | -6%
CS(=O)(=O)N(CC(=O)Nc1ccc(Br)cc1)c1ccccc1Br | i | 61* | i | 0% | i | -19%
O=C1CCc2ccc(OCCCCN3CCN(c4cccc(Cl)c4Cl)CC3)cc2N1 | x | 90* | i | x | x | 5%[53.3 µM]
Cc1cccc(-c2nc3c4ccccc4n(CC(=O)Nc4cccc(F)c4)c(=O)n3n2)c1 | i | 76* | i | -1% | i | -8%
Cc1cc(OCC(O)CN2CCN(c3cccc(Cl)c3)CC2)ccc1Cl (centres undefined) | i | 70* | i | 1% | i | u
NC(=O)c1ccccc1Nc1ccnc(Nc2cccc(O)c2)n1 | x | x | x | x | x | -10%

Screens deposited in PubChem by National Center for Advancing Translational Sciences (NCATS).
